# Measurements from the supplement of paper PMC11417369.
# ± gives the standard deviation of the averaged measurements. The full ranking holds about 25,000 sequences; the median of “ln(normalized median fluorescence intensity)” is about 7.9, and the highest 2% start at about 11. The entries come from a sample that favours the highest values as a whole.
# Test system: PfAP2-I AP2 domain 3 (GST-tagged)
# Test: gcPBM binding intensity (ln(normalized median fluorescence intensity)); higher = stronger DNA binding
# In short: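 In this array assay, P. falciparum DNA-binding domains with a GST tag, expressed in E. coli, were applied for 1 h to primer-extended double-stranded 36-bp intergenic genomic probes and negative controls on an Agilent 4 × 180k array. Bound protein was visualised with Alexa488 anti-GST antibody at 488 nm. Binding intensity is the highest Masliner-normalised natural-log median intensity across replicate spots of either probe orientation.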
row,Sequence,gcPBM binding intensity (ln)
1,AAAAACTTATATGATACACACGATAAACAAAATAAA [CACACA_site1039],7.91 ± 0.42
2,TTTTATGTTCTTAATGCACACTTATAAGTATCTTAT [CACACA_site4895],11.4 ± 0.72
3,ATTTTTCTAAAATACTGTACAAAGGTGCATAAAAAG [XGTACX_site4425],11.8 ± 0.87
4,ACATCATAAAATTTATGTACACATTTTTAATTATAC [XGTACX_site7759],8.19 ± 0.19
5,ATAAAATAAAGGAAAAATATTAAGTTTTAAGAAAAT [CACACA_negctrl_site1066],7.6 ± 0.76
6,ATGCTTATTATTTATTGTACTGAATAAATATATCTG [XGTACX_site4483],7.79 ± 0.46
7,AATGTAACAACTTTTTGTACTTAAGAAATAATAAAT [XGTACX_site3310],7.64 ± 0.61
8,TTAATTTATTTATGCACACATATATAATTACCCATA [CACACA_site682],10.2 ± 0.67
9,GAATGAATGATAAATTTTTTTTTCTTTTTTTTTTTG [CACACA_negctrl_site333],7.09 ± 0.59
10,TTTTTTTTTTTTTTTGTGCACAATATAATTTTTAAT [GTGCAC_site9747],10.9 ± 0.52
11,TTCTTTATATACAAACCAAAATATTATGTATAATAA [CACACA_negctrl_site15],7.62 ± 0.33
12,TTTTGTAAAAAGAAAAATTAGAATATATCGTATATA [XGTACX_negctrl_site617],7.19 ± 0.45
13,ATATATATTTTTAATTGTACAGAATTAAAAATATTG [XGTACX_site1967],7.64 ± 0.45
14,CAATTTATTATATATGTGCACATATAATTTTACAAA,9.59 ± 0.24
15,GAAATGTATAAATCCATACACACATAAATTTTAATA [CACACA_site2364],7.58 ± 0.4
16,TAATGCAACATTTATGTGCACATAAATATTTTTTAA,9.815 ± 0.064
17,TTTTGTTATTTTTTAGTGCATATAAAGGTTGTTAAG,10.7 ± 0.4
18,TGAAAAAAAAAATGCACACGCATACAGATAATATGT [CACACA_site4526],8.62 ± 0.51
19,TTTCAATTTATCAGTGTGCACAAAAATAAAATAAAA,10.88 ± 0.028
20,AATTTTTTTTTCTTTTGTACGTAAATATGTGTAGGC [XGTACX_site215],8.33 ± 0.26
21,TATAATAACAATTTAGTGCATATAATAATATTTTAT,10 ± 0.19
22,ATAATGAACAAAGTAGTGCACTTTCCTTATCTTTTC,11.4 ± 0.26
23,GACAATTATATGTAGGTGCATATACAAATTTTTTAA,10.4 ± 0.57
24,TGTGTATTTATAAATACACACCAAATGTTAATATAT [CACACA_site6904],8.03 ± 0.47
25,ATTATGAATTTAAGACGTACAAAAAATTTTTATTCA [XGTACX_site5682],7.8 ± 0.31
26,GTTTTATAAAAAGGCGCACACATATACATAAATATA [CACACA_site1864],8.47 ± 0.37

row,Sequence,gcPBM binding intensity (ln)
1,ATATAAGAATAAATAGTGCAAAATAAATGATTATTT,10.7 ± 0.33
2,TAAATGAAAATATGTACACACTTGAAAACTTTTATG [CACACA_site7388],7.84 ± 0.45
3,TATATCTATTTCAAATGTACTTATATGATTCTTATA [XGTACX_site6277],7.67 ± 0.2
4,ATATTATATTTCTTTTGTACATATTATATAATATAT [XGTACX_site7198],8.1 ± 0.56
5,ATTTCTCAATCGTAATGTACAAAAAAAAGGGAAAAG [XGTACX_site2781],7.9 ± 0.58
6,TATTTATTTTTTTTTGTGCACTTAATATAATCTTAC,11.07 ± 0.042
7,AAAAAAAAAAAAAAAGTGCATATATAAATATTGTAT [GTGCAC_site9459],10.1 ± 0.18
8,TATATATATTTATGCACACAAAATATATTATAGAAT [CACACA_site3740],9.99 ± 0.4
9,GATAAAATCACTGGTGCATGTAGATATATAATATTA [TGCATGCA_site589],9.12 ± 0.085
10,TATAATTTATTAAGGGGTACATATATTTCATGATAA [XGTACX_site5141],7.88 ± 0.37
11,GTGTGCAAAAATTGTTGTACATTATATATAAAAAAA [XGTACX_site3246],9.41 ± 0.34
12,AGGAGGATGCATATGGCACACATTATGAAACTGTCG [CACACA_site299],9.11 ± 1
13,ATTATTTTATAATTCACACATAAATAAAAAAAAAAT [CACACA_site5290],7.76 ± 0.32
14,TTTATTTTATTCACTATCATAAGCAAAACTTAAACA [GTGCAC_negctrl_site287],7.6 ± 0.4
15,AAAAAAAAAAAAAATATACACACTAATATATTTTTT [CACACA_site815],7.98 ± 0.54
16,AAAGAATTATATAAGGTGCACGAATGTTTCTTTAAT,10.96 ± 0.035
17,AAGTTATATTTGTGTACACATAATTTTATACTAATA [CACACA_site5553],8.82 ± 0.33
18,TTCTTTGTAGTATATTAACACACAACTGTTTATAAT [CACACA_site9305],8.02 ± 0.59
19,ATCTGTCGACAGGACAGTACACAGTAGCCAGTAACT [XGTACX_site2001],7.63 ± 0.76
20,TATTATAATATATTTGTGCACATAATATCTCCGCTA [GTGCAC_site9799],10.91 ± 0.049
21,ATATGTATGTATTTATTATTGTGCATTGTATTTATA [CACACA_negctrl_site664],9.36 ± 0.38
22,TTCATATTATAGTGCACACAAAAATATATATATGGT [CACACA_site2855],11.3 ± 0.43
23,TTTTTTTTTTTTTTTTGTACTTATAAAATAACATGT [XGTACX_site134],8.13 ± 0.82
24,TTCCAAGAAATAATAGTGCATTATTCATTTTAATAA,11.5 ± 0.42
25,TGTAATTGTTTAAAGGGTACATATATCAGATGTCTT [XGTACX_site5877],7.62 ± 0.54
26,TTTGTGGTTACATGTGCACACACTTATTTCGTTCTT [CACACA_site1435],9.38 ± 0.4

row,Sequence,gcPBM binding intensity (ln)
1,TACATATTTAAATACTGTACTCAAAAGAATTGTGCA [XGTACX_site2250],8.11 ± 0.11
2,ATATATATTATGTGTGTGCACTTTTGTTATTATTAT,9.83 ± 0.014
3,AAATAGTTGTTAAAGGTGCACAATATGGATATAAGA,11.5 ± 0.38
4,TATTAATTTAAATGGGTGCAAAACCTATATAAATAT,10.6 ± 0.55
5,ATGGCATAAATATATGCACACACAAAAAAAAAAAAA [CACACA_site7902],8.98 ± 0.11
6,CATATTCCCCCCCACACACACACACCCATACATACC [CACACA_site2303],11.2 ± 0.44
7,AAAAAAAAAAAATTATGTACATATTATATATAATGG [XGTACX_site2885],7.77 ± 0.45
8,AGCAAAACAAAAAAATTAAAATTAACATATAATCAT [GTGCAC_negctrl_site393],7.38 ± 0.62
9,AAAAAAAAAAAAATGGTGCAACTTTGTTAAAGGAAA [GTGCAC_site9950],9.56 ± 0.12
10,TCAAAAATTTATATAGTGCAATATATATATAATGTA,10.6 ± 0.72
11,AAAATATAATATAATGCACACATAAAACAAAAAAAA [CACACA_site8989],10.7 ± 0.67
12,AAGGCATGACTATCTGCACACATAAAAATAAGAAAT [CACACA_site8180],8.62 ± 0.39
13,TTCTTATTTAATGTATCACACACGAGAATAAAAAAT [CACACA_site8992],7.98 ± 0.48
14,TTTGAAATAAATAATGCACACTCTACATATATACGT [CACACA_site2244],11.1 ± 0.61
15,AATATCATTATATAAGTGCATTTTTTAAAAGATAAA [GTGCAC_site9479],9.04 ± 0.22
16,ATTATATACAAATAAAGTACATAAACAAATTCAGAA [XGTACX_site1187],7.77 ± 0.47
17,TTTCTTCGAAATAGAACACTTGTGCAAAATAAGCAA [XGTACX_negctrl_site361],9.9 ± 0.23
18,CAATATTATTATATTTGTACACATGCGTATTTTTTA [XGTACX_site4154],7.74 ± 0.47
19,AAGGAATATGTATATACACACAGGTACATATATATA [CACACA_site441],8.16 ± 0.71
20,AGTTTCTATTTAGTGTGTACTTAAGAAAAATATCTC [XGTACX_site82],7.88 ± 0.4
21,ATAAAATAAAACAACACACACGAATGTATAAATATA [CACACA_site4643],7.66 ± 0.66
22,ATGTTATAAGATTTATGTACACACATATACACACCT [XGTACX_site1316],8.35 ± 0.21
23,TGAATAAATAAACACACACACATATATATATCTGTA [CACACA_site4184],7.59 ± 0.4
24,TTTATTCCAGTATTCACACACGAATAACCACATAAC [CACACA_site5104],7.93 ± 0.42
25,TCGAACATTAACATAACACACATATATATATATATA [CACACA_site2900],9.27 ± 0.29
26,TTTGGGTATACACATACATGCATGTCCTTATATATA [TGCATGCA_site84],7.86 ± 0.63

row,Sequence,gcPBM binding intensity (ln)
1,AAAATTAAAATATCACGTACGAAGAAAAAATTAAGA [XGTACX_site6437],7.86 ± 0.54
2,AAATATTATAGCACCACACACTTATTTTATATATAT [CACACA_site5281],10.8 ± 0.86
3,ATTATGCACGGACACACACACACACCCCTAAAAAAT [CACACA_site5426],10.4 ± 0.49
4,ATATTTTGTTTTATAGTGCACATGGGCATATATTAA [GTGCAC_site9435],11 ± 0.32
5,AAAAAAAATTATATTTGTACGCATTAAAAAATCTAA [XGTACX_site1616],7.64 ± 0.26
6,ATTTTTTTACTGTAACCATATTTTTCCCTTTTATTC [CACACA_negctrl_site1143],7.95 ± 0.79
7,TACAGATACAGATACACACACACACCGAAATAAATA [CACACA_site4865],7.84 ± 0.37
8,TATATATATATAATTGTGCACATAATTTTAAACCAA,11.1 ± 0.13
9,ATAGTTACACAATGGTGTACAAGTCAATATATTTCT [XGTACX_site4614],7.95 ± 0.33
10,ATGGATTATACGTGCACACATATATACAAATAAATA [CACACA_site640],11.19 ± 0.035
11,TATGAAGTGCACAATACACACTAATTCTATATAAAT [CACACA_site7269],11 ± 0.71
12,CATCATAGAGTGGAGTGTACAAATATGTCAACATAT [XGTACX_site2264],7.99 ± 0.55
13,TTTTTTTTTTGTAATTGTACTTTTTTAATACTTCTA [XGTACX_site4195],7.74 ± 0.82
14,AATAATAATAAAAATAAACACACATATATATGTATA [CACACA_site8928],7.57 ± 0.28
15,TAAATATAAAAATGCACACACACAAAAAAAAAAAAA [CACACA_site895],8.88 ± 0.085
16,ATTATTAATAATTGTGTGCACAAATATTTATATGCT,10.815 ± 0.007
17,TTTTTTATTTTGTGCACACACATAAAAATATAAATA [CACACA_site6497],11.01 ± 0.042
18,TATACAAGTATATAGGTGCATATATAAGTATATATT [GTGCAC_site9994],10.5 ± 0.53
19,TAATTATGCCAACACACACACACACCCAACTAAAAA [CACACA_site8823],8.22 ± 0.25
20,TTATAAAAGACAAAAGTGCATATATACATATGTATA,9.49 ± 0.21
21,ACATATAATAAAATAGTGCATTGTTAGTTTTATATA,10.4 ± 0.42
22,CAAATAGCTAGCTGTGCACACAAACATATTTTCCAA [CACACA_site879],9.66 ± 0.23
23,AAAAAAAAAAAAAAGGTGCAAATAAATTAACCTTAT,11.4 ± 0.44
24,GTATATAATATTAGTGCACACACAAAAATGTACTAA [CACACA_site8112],11.4 ± 0.55
25,CAAGTATTAATTATGTGTACATATATATATATATAT [XGTACX_site5311],9.36 ± 0.23
